# Bioassay records: PubChem, several laboratories
# PostGolgi ctrl: yeast control strain growth, post-Golgi counter-screen; efflux-deficient yeast background strain, growth absorbance A615, 16 h; inhibition, % at 10 µM; hit rate 5% among 98,000
# PostGolgi yeast: growth inhibition of a yeast mutant, post-Golgi transport screen; post-Golgi transport phenotypic cell assay; inhibition, % at 10 µM; hit rate 0.9% among 98,000;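 also: yeast cells grown in 1536-well plates; yeast grown about 18 h at 30C before absorbance read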
# CYP2C19 inh: human CYP2C19 inhibition; P33261; CYP2C19 Supersomes, luciferin-H EGE luminescence, 30 min; inhibition, % at 5 µM; hit rate 21% among 96,000; AID 778;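 active = CYP2C19 inhibition above a set limit at 5 µM in the primary screen, cut at about 50% in these data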
# CYP2C19 act: increases human CYP2C19 enzyme activity; 96,000 tested, under 10 active; recombinant CYP2C19, luciferin-H EGE luminescence; hits give high values; 0 = fully inhibited enzyme, 1 = untreated enzyme; activation factor at 5 µM; P33261;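 active = activation factor of at least 2 at 5 µM in the primary screen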
# CYP2C9 act: activators of human CYP2C9; activation factor at 5 µM; P11712; AID 1024; recombinant CYP2C9, luciferin-H conversion, luminescence; hits give high values; factor 1 = untreated enzyme, 0 = blocked; hit rate 1.4% among 96,000;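 active = activation factor of 2 or more for CYP2C9 at a 5 µM dose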
# Target sequence (P11712 whole entry, looked up): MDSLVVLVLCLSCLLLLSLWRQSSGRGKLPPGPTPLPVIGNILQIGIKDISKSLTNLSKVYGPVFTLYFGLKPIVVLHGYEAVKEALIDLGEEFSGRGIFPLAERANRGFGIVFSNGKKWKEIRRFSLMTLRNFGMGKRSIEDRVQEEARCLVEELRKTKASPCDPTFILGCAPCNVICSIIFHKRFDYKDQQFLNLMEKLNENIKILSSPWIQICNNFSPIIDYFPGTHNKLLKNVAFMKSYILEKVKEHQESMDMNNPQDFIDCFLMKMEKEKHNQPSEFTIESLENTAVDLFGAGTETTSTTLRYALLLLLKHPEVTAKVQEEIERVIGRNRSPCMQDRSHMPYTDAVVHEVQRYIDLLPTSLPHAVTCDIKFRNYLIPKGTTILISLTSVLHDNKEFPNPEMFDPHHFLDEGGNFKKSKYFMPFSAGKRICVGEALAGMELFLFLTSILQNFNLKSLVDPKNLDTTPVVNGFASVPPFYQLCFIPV
# CYP2C9 inhib: human CYP2C9 inhibition; CYP2C9 Supersomes, luciferin-H conversion, luminescence; hit rate 20% among 96,000; inhibition, % at 5 µM; P11712; AID 777;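 active = blocking of liver enzyme CYP2C9 beyond about 50% at 5 µM, limit read from the data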
# A number is an active result; - = inactive; . = no result given. A selection: hits, their analogues and other compounds. The true share with any hit is near 32%. Rule as the data show it, unless noted: active = inhibition above about 30%; inactive = the rest.
SMILES,PostGolgi ctrl,PostGolgi yeast,CYP2C19 inh,CYP2C19 act,CYP2C9 act,CYP2C9 inhib
COc1ccc(-c2oc3ncn4nc(COc5ccccc5)nc4c3c2-c2ccc(OC)cc2)cc1,-,-,-,-,-,-
Brc1ccc(NCc2nnc3n2CCCCC3)cc1,-,-,64,-,-,-
CC1CCCCN1C(=O)c1ccc(S(=O)(=O)N2CCCCC2C)cc1 (configuration not stated),-,-,-,-,-,-
CCc1ccccc1NC(=O)Cn1nnc(-c2cccnc2)n1,-,-,96.2,-,-,-
O=C(COC(=O)CCc1ccc(S(=O)(=O)N2CCCCC2)cc1)Nc1ccc2c(c1)OCO2,-,-,-,-,-,76
COc1ccc2c(C)c(C(=O)NCC(C)O)oc2c1OC (configuration not stated),-,-,-,-,-,-
CC1=C(C(=O)NC(C)C)C2(CCC(C)CC2)OC1=O (configuration not stated),-,-,.,.,.,.
CCOC(=O)CC(=O)CSc1nc2nc(C)cc(C)n2n1,30,-,-,-,-,-
Oc1c(C(c2cccs2)N2CCN(c3cccc(Cl)c3)CC2)sc2ncnn12 (configuration not stated),-,-,-,-,-,54
Cc1nc(SCc2nc3ccccc3[nH]2)c2oc3ccccc3c2n1,38,-,-,-,-,91
[O-][n+]1onc2c1CCc1nnc(-c3ccccc3)cc1-2,32.4,-,-,-,-,-
Cc1ccc(C(NC(N)=O)c2ccccc2)cc1 (configuration not stated),-,-,97,-,-,63
Cc1cccc(NC(=O)CCN2C(=O)C3C4C=CC(C4)C3C2=O)c1 (configuration not stated),-,-,85.4,-,-,-
Cc1ccc(/C=N/NC(=O)Cc2c[nH]c3ccccc23)c(C)c1,-,-,-,-,-,-
CCOC(=O)Cc1csc(NS(=O)(=O)Cc2ccccc2)n1,-,-,-,-,-,77
COc1ccc(OCC(=O)NNC(=O)c2cccs2)cc1,-,-,-,-,-,-
CCCCOc1ccc(S(=O)(=O)n2c(C)nc3ccccc32)cc1,-,-,-,-,-,67
COc1ccc(N2CCCn3c2nc2c3c(=O)n(Cc3ccc(F)cc3)c(=O)n2C)c(OC)c1,.,.,-,-,-,-
CN1C(=O)c2cccc(NCCCCCCN3C(=O)c4ccccc4C3=O)c2C1=O,-,-,-,-,-,75
CCOC(=O)c1ccc(COC(=O)c2cc3ccccc3oc2=O)o1,-,-,52,-,-,-
CCCn1c(=O)c2ccccc2n2c(SCC(=O)c3ccc(CC)cc3)nnc12,-,-,-,-,-,-
O=C(c1ccc(CS(=O)(=O)c2c(Cl)cccc2Cl)o1)N1CCN(c2ccccn2)CC1,-,-,92.8,-,-,-
O=S(=O)(c1ccccc1Cl)N1CCCC1c1nc(-c2ccc(Cl)cc2)no1 (configuration not stated),-,-,-,-,-,-
N#Cc1ccc(OCC(=O)NCCc2ccccn2)cc1,-,-,-,-,-,-
CCNc1ccc(C(=O)OCC)cc1NC(=O)c1cccc(N(C)C)c1,-,-,-,-,-,50.5
SMILES,PostGolgi ctrl,PostGolgi yeast,CYP2C19 inh,CYP2C19 act,CYP2C9 act,CYP2C9 inhib
O=C(Cc1c(F)cccc1Cl)Nc1ccon1,-,-,-,-,-,78
CC(C)CCNC(=O)CN(Cc1ccc2c(c1)OCO2)C(=O)CCC(=O)Nc1ccccn1,-,-,-,-,-,-
Cc1cc(C)c(C#N)c(SCS(=O)Cc2ccccc2)n1 (configuration not stated),-,-,68,-,-,-
COc1cccc(C(=O)CSc2nc3ccccc3n2CC(=O)N2CCOCC2)c1,-,-,-,-,-,67.8
COC(=O)C1=C(C)NC2=C(C(=O)C(C(=O)OC)C(c3ccc(OC)cc3)C2)C1c1ccccn1 (configuration not stated),-,-,-,-,-,-
Fc1ccccc1CSc1nnc(-c2cnccn2)n1Cc1ccco1,-,-,.,.,.,.
Cc1noc(C)c1C(=O)NCCc1ccc(Cl)cc1,-,-,90.6,-,-,54.2
Cc1noc(C)c1C(=O)OCC(=O)c1c(N)n(CC(C)C)c(=O)n(C)c1=O,-,-,-,-,-,-
O=C(CCCn1c(=O)c2sccc2n(CC(=O)OCc2ccccc2)c1=O)NCc1ccco1,-,-,51,-,-,-
Cc1ccc2cc(CN(Cc3ccco3)C(=O)c3cccs3)c(=O)[nH]c2c1,-,-,-,-,-,-
COc1ccc(C(C)(C)C)cc1S(=O)(=O)N1CCN(C)CC1,-,-,-,-,2,-
COc1ccc(NC(=O)N(CCO)Cc2cc3c(C)cc(C)cc3[nH]c2=O)cc1,-,-,-,-,-,-
Cc1ccc(-c2cc(C(F)F)n3ncc(C(=O)Nc4c(C)nn(Cc5ccccc5Cl)c4C)c3n2)cc1,-,-,-,-,-,89
Cn1c(=O)c(=O)n(C)c2cc(S(=O)(=O)N3CCc4ccccc43)ccc21,-,-,-,-,-,54
O=C(NCCN1CCOCC1)c1cc2n(n1)C(C(F)(F)F)CC(c1ccc(F)cc1)N2 (configuration not stated),-,-,-,-,-,-
COc1cc(C)c(S(=O)(=O)n2ccc(C)n2)cc1C,-,-,83,-,-,-
Cc1cccc(/C(N)=N/OC(=O)c2cccs2)c1,-,-,-,-,-,-
CCOC(=O)CCc1c(C)c2ccc(OCC(=O)N(CC)CC)c(C)c2oc1=O,-,-,-,-,-,51
Cn1nnnc1SCC(=O)c1cccs1,-,-,-,-,-,-
CC(=O)c1cccc(NC(=O)CN(c2cccc(F)c2)S(C)(=O)=O)c1,-,-,-,-,-,-
N#Cc1ccc2ccn(CC(=O)NCc3ccco3)c2c1,-,-,-,-,-,-
CCN(CC)c1ccc(NC(=O)CC2Oc3ccccc3NC2=O)c(C)c1 (configuration not stated),-,-,-,-,-,-
COc1cccc(NC(=O)c2ccc(-n3cccn3)nc2)c1,-,-,-,-,-,-
Cc1nn(C)c(Cl)c1NC(=O)OCc1ccc(Cl)cc1Cl,-,-,67.5,-,-,-
CCn1c(=O)cc(SCC(=O)NCCCN2CCN(c3ccccc3F)CC2)c2ccccc21,-,-,-,-,-,-
SMILES,PostGolgi ctrl,PostGolgi yeast,CYP2C19 inh,CYP2C19 act,CYP2C9 act,CYP2C9 inhib
C[C@H](NC(=O)C1(c2ccccc2)CCN(C(=O)[C@H]2CSCN2C(=O)OC(C)(C)C)CC1)C(=O)O,-,-,-,-,-,-
CCOC(=O)COc1ccc(CCNC(C)=O)cc1,-,-,-,-,2.1,-
CC1(C)CC(=O)C(/C=N/n2c(C(F)(F)F)nc3ccccc3c2=O)=C(O)C1,-,-,-,-,-,-
CCCCN=C(Nc1ccc(Cl)cc1)c1cccnc1,-,-,67.0,-,-,-
CCCCNC(=O)c1cnc2n(c1=O)CCS2,-,-,.,.,.,.
Cc1cc(C)c2oc(-c3ccc(Cl)c(NC(=O)c4ccc(C#N)cc4F)c3)nc2c1,-,-,-,-,-,-
